Test results as given in PMC7862700, “An all-to-all approach to the identification of sequence-specific readers for epigenetic DNA modifications on cytosine”.

Tests used:
Assay in all cases: DAPPL (digital affinity profiling via proximity ligation, sequencing); 10 mM Tris-HCl pH 7.5, 50 mM NaCl, 1 mM DTT, 4% glycerol, room temperature, 30 min; GST-TFs on glutathione beads, 16-mer random dsDNA library, 0.1% formaldehyde crosslink after washing; high values mean tight binding
FEV = molecular target: T1, FEV (Homo sapiens, UniProt Q99581 1-238); conditions: protein: recombinant; tags: N-terminal GST; dsDNA, one strand shown
T1 sequence: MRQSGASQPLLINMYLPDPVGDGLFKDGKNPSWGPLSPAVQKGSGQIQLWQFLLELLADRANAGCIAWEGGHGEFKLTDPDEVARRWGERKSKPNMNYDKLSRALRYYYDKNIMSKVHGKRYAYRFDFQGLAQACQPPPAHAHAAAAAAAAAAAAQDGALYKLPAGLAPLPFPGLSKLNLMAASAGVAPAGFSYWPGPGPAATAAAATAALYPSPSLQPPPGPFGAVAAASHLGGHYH
Outline: (§1)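 Beads coated with glutathione captured GST-fused human transcription factors that had been expressed in yeast, and the factors were then given DNA barcodes and pooled with a tag-only sample. The pools were incubated with 200 nmole of a random double-stranded 16-mer DNA library in Tris/NaCl/DTT/glycerol buffer for 30 min at room temperature, washed, crosslinked with 0.1% formaldehyde and proximity-ligated with BsaI/T4 ligase at 37 °C for 1 h. PCR amplification and Illumina NextSeq500 sequencing came last. Binding signal is each hexamer's read frequency for a factor divided by its frequency for the tag-only sample.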

ETV5 = ETV5 (Homo sapiens, UniProt P41161 1-510); conditions: protein: recombinant; tags: N-terminal GST; dsDNA, one strand shown
Outline: as §1

HSF1 = HSF1 (Homo sapiens, UniProt Q00613 1-529); conditions: protein: recombinant; tags: N-terminal GST; chain copies: 3; dsDNA, one strand shown
Outline: as §1

SPIC = molecular target: T2, SPIC (Homo sapiens, UniProt Q8N5J4 1-248); conditions: protein: recombinant; tags: N-terminal GST; dsDNA, one strand shown
T2 sequence: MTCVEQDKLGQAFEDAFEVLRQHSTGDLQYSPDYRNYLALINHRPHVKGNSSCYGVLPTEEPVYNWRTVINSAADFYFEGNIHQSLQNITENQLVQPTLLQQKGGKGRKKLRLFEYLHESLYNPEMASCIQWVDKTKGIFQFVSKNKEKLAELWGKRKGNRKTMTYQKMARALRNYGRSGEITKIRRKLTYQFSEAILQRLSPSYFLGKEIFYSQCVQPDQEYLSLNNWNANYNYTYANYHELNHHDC
Outline: as §1

ELF4 = ELF4 (Homo sapiens, UniProt Q99607 1-663); conditions: protein: recombinant; tags: N-terminal GST; dsDNA, one strand shown
Outline: as §1

ELK4 = molecular target: T3, ELK4 (Homo sapiens, UniProt P28324-2 1-405); conditions: protein: recombinant; tags: N-terminal GST; dsDNA, one strand shown
T3 sequence: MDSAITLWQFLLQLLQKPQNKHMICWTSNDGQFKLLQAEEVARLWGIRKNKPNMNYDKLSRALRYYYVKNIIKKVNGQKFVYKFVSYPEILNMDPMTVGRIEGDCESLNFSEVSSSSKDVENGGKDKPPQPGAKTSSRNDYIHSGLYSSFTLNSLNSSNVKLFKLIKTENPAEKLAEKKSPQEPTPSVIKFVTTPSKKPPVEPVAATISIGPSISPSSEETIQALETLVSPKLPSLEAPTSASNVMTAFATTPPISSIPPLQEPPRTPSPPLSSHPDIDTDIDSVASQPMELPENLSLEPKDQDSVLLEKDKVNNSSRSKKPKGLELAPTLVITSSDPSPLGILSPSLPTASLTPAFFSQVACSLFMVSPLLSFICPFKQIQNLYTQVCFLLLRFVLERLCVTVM
Outline: as §1

ETV2 = molecular target: T4, ETV2 (Homo sapiens, UniProt O00321 1-342); conditions: protein: recombinant; tags: N-terminal GST; dsDNA, one strand shown
T4 sequence: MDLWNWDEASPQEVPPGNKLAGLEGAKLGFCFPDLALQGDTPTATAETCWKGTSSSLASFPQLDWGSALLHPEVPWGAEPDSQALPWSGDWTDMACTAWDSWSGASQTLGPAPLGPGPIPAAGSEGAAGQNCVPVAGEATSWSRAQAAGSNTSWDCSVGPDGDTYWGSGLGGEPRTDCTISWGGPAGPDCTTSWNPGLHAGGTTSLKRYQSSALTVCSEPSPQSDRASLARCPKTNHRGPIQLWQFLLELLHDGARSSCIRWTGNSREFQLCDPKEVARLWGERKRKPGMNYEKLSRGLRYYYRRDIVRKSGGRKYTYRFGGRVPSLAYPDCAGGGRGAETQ
Outline: as §1

ELF3 = molecular target: T5, ELF3 (Homo sapiens, UniProt P78545 1-371); conditions: protein: recombinant; tags: N-terminal GST; dsDNA, one strand shown
T5 sequence: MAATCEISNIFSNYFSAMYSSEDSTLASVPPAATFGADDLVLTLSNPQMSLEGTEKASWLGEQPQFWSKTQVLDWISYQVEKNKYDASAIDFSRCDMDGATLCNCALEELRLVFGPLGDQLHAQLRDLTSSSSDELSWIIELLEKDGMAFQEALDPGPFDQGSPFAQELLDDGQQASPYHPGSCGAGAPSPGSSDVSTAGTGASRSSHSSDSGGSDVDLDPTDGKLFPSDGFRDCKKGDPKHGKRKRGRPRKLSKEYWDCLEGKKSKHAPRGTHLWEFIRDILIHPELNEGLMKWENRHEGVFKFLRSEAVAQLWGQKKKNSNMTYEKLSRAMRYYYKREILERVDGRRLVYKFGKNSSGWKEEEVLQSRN
Outline: as §1

CRX = CRX (Homo sapiens, UniProt O43186 1-299); conditions: protein: recombinant; tags: N-terminal GST; dsDNA, one strand shown
Outline: as §1

ETV1 = ETV1 (Homo sapiens, UniProt P50549 1-477); conditions: protein: recombinant; tags: N-terminal GST; dsDNA, one strand shown
Outline: as §1

ERF = molecular target: T6, ERF (Homo sapiens, UniProt P50548 1-548); conditions: protein: recombinant; tags: N-terminal GST; dsDNA, one strand shown
T6 sequence: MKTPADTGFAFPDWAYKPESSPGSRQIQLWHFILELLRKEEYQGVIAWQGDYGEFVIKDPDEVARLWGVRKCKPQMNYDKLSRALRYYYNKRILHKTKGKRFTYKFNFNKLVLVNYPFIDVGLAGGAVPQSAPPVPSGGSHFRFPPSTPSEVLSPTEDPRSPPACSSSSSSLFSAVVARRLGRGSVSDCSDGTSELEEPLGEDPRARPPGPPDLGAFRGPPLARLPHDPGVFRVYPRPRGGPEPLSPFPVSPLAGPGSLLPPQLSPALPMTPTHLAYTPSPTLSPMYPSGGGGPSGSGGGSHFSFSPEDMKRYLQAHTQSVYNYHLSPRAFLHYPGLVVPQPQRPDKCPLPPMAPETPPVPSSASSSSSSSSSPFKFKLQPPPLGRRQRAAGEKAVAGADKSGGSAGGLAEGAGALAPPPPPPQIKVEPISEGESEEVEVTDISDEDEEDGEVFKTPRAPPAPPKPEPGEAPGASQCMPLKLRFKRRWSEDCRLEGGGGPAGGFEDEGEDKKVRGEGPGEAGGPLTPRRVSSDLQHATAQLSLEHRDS
Outline: as §1

ETV3L = molecular target: T7, ETV3L (Homo sapiens, UniProt Q6ZN32 1-361); conditions: protein: recombinant; tags: N-terminal GST; dsDNA, one strand shown
T7 sequence: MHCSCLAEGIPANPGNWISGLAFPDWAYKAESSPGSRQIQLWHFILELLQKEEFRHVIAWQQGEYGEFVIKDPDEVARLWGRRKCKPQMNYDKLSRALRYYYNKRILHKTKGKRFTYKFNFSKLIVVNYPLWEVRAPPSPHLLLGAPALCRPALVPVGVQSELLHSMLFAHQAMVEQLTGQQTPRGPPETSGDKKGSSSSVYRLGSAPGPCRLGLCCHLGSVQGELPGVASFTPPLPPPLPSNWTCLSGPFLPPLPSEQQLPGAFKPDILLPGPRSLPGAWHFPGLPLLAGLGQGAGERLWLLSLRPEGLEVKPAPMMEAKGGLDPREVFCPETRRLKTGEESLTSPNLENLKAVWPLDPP
Outline: as §1

ETS2 = molecular target: T8, ETS2 (Homo sapiens, UniProt P15036 1-469); conditions: protein: recombinant; tags: N-terminal GST; dsDNA, one strand shown
T8 sequence: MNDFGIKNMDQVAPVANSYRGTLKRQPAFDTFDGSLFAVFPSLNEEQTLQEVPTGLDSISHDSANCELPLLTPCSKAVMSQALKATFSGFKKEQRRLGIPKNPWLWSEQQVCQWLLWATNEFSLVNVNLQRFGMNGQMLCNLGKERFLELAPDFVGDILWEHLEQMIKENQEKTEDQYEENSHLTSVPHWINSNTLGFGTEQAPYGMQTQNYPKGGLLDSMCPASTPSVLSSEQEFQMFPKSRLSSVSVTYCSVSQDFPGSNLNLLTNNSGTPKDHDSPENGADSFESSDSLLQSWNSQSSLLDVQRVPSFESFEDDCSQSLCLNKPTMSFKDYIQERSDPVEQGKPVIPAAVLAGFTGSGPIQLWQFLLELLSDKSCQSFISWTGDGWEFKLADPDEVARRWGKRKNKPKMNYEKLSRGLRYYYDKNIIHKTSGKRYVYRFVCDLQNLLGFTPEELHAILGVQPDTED
Outline: as §1

SPDEF = molecular target: T9, SPDEF (Homo sapiens, UniProt O95238 1-335); conditions: protein: recombinant; tags: N-terminal GST; dsDNA, one strand shown
T9 sequence: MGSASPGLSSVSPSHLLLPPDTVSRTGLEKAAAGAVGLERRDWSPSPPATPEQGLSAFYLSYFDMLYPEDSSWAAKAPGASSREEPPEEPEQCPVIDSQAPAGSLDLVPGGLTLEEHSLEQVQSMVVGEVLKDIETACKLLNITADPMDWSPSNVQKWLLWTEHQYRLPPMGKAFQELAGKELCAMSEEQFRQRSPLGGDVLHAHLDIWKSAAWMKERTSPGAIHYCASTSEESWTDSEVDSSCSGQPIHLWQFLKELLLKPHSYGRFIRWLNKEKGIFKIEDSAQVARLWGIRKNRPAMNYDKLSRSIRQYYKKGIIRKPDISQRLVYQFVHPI
Outline: as §1

ETV7 = molecular target: T10, ETV7 (Homo sapiens, UniProt Q9Y603 1-341); conditions: protein: recombinant; tags: N-terminal GST; dsDNA, one strand shown
T10 sequence: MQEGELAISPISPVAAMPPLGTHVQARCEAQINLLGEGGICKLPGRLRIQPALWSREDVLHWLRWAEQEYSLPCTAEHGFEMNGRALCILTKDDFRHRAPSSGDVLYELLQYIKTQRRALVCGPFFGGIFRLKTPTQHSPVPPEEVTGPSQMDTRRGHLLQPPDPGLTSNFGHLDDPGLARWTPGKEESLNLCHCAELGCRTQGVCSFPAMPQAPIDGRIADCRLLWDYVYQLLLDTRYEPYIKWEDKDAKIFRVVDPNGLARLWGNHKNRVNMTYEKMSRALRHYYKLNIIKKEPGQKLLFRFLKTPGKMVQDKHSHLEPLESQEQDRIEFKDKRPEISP
Outline: as §1

ELF5 = molecular target: T11, ELF5 (Homo sapiens, UniProt Q9UKW6-2 1-255); conditions: protein: recombinant; tags: N-terminal GST; dsDNA, one strand shown
T11 sequence: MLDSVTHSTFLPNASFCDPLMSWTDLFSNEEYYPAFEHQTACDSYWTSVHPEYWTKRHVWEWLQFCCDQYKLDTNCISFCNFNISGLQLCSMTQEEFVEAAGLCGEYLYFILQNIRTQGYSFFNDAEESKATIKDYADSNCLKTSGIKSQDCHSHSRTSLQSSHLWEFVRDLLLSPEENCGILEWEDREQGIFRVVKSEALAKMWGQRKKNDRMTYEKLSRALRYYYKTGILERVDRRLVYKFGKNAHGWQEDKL
Outline: as §1

ETV3 = molecular target: T12, ETV3 (Homo sapiens, UniProt P41162-2 1-143); conditions: protein: recombinant; tags: N-terminal GST; dsDNA, one strand shown
T12 sequence: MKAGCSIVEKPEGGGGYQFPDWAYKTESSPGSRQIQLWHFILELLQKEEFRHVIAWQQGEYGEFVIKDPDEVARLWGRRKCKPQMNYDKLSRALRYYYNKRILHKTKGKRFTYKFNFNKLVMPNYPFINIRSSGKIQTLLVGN
Outline: as §1

ETV6 = ETV6 (Homo sapiens, UniProt P41212 1-452); conditions: protein: recombinant; tags: N-terminal GST; dsDNA, one strand shown
Outline: as §1

ELF4, sequence (Q99607 whole entry): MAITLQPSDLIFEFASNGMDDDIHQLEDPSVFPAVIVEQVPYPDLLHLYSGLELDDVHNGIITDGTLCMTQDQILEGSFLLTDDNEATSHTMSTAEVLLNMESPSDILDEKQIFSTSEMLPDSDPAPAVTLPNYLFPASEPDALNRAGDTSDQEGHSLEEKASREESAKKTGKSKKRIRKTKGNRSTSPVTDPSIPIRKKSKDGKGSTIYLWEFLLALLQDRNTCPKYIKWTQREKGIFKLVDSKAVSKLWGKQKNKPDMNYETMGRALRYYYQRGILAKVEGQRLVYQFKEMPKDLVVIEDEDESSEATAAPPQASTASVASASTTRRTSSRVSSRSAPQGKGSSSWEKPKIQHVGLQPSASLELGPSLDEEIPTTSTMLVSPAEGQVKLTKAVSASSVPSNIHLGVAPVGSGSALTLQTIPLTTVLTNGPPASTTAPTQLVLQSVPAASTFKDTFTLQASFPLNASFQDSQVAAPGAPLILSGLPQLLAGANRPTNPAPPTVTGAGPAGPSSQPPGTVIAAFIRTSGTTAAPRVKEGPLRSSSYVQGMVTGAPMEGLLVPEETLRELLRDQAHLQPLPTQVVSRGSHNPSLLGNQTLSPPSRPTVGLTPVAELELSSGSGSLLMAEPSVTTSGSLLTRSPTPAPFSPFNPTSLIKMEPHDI
HSF1, sequence (Q00613 whole entry): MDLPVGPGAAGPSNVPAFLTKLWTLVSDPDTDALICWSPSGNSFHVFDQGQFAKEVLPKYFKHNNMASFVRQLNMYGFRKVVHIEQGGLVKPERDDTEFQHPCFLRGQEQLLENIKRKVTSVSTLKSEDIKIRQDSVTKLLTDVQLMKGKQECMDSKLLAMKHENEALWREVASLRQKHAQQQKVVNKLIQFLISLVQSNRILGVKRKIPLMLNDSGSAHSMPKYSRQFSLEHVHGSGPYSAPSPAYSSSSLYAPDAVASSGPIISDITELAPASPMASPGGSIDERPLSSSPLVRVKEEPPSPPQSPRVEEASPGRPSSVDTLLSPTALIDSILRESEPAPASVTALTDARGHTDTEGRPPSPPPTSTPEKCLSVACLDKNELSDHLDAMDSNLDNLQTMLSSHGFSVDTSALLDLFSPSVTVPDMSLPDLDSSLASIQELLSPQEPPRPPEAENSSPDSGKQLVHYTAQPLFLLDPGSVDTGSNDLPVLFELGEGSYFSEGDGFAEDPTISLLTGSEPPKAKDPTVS
ETV6, sequence (P41212 whole entry): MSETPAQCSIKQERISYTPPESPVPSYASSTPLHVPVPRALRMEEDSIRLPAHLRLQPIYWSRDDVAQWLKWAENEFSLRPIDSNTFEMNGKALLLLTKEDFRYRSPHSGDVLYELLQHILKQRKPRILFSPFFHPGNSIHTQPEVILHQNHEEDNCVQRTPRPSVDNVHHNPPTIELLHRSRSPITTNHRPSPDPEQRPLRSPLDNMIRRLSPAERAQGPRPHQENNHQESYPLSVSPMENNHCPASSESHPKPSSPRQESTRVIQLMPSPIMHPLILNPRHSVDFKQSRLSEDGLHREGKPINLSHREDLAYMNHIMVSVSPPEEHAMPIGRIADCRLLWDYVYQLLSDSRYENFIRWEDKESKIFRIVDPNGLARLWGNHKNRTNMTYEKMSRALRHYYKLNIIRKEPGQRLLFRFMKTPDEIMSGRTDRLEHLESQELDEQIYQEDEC
ETV5, sequence (P41161 whole entry): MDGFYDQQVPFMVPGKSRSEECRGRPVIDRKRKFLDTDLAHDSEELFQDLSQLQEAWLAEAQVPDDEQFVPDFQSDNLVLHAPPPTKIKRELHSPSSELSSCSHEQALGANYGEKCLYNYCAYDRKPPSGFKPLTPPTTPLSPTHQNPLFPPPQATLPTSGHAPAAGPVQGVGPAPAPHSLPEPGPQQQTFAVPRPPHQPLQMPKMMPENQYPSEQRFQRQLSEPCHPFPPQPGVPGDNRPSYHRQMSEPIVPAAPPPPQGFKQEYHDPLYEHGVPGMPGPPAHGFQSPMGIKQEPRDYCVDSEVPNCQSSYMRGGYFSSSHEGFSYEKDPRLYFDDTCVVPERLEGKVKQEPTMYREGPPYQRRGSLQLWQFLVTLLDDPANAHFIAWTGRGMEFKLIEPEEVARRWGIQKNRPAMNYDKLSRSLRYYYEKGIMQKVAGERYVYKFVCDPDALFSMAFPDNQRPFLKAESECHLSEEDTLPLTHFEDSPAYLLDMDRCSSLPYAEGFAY
ETV1, sequence (P50549 whole entry): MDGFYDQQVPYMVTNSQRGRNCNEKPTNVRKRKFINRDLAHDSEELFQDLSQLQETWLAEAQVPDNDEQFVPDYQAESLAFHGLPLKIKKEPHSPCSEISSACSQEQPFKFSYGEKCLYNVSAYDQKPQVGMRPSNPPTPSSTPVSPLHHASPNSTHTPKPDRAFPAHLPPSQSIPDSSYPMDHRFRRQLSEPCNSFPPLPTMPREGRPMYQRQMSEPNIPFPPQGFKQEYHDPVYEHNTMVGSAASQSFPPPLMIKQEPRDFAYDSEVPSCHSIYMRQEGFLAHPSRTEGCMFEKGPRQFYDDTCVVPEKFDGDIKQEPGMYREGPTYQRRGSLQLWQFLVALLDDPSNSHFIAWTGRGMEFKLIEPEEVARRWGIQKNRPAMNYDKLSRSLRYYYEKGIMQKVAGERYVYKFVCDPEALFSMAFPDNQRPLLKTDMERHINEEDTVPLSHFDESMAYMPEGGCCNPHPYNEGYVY
CRX, sequence (O43186 whole entry): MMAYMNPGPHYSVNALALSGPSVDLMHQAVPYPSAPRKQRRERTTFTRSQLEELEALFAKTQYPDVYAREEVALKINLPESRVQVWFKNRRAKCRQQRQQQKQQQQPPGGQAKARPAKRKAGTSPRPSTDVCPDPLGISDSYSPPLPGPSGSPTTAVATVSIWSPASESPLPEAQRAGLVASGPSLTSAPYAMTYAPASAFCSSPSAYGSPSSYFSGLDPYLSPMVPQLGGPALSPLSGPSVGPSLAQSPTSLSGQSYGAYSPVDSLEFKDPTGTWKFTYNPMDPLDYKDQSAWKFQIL

Sequence: CTCCCA
- binding signal (FEV): 1.39 fold enrichment (6-mer frequency, TF over GST control)
- binding signal (ETV5): 1.37 fold enrichment (6-mer frequency, TF over GST control)
- binding signal (HSF1): 1.17 fold enrichment (6-mer frequency, TF over GST control)
- binding signal (SPIC): 1.38 fold enrichment (6-mer frequency, TF over GST control)
- binding signal (ELF4): 1.4 fold enrichment (6-mer frequency, TF over GST control)
- binding signal (ELK4): 1.44 fold enrichment (6-mer frequency, TF over GST control)
- binding signal (ETV2): 1.08 fold enrichment (6-mer frequency, TF over GST control)
- binding signal (ELF3): 1.36 fold enrichment (6-mer frequency, TF over GST control)
- binding signal (CRX): 1.19 fold enrichment (6-mer frequency, TF over GST control)
- binding signal (ETV1): 1.32 fold enrichment (6-mer frequency, TF over GST control)
- binding signal (ERF): 1.54 fold enrichment (6-mer frequency, TF over GST control)
- binding signal (ETV3L): 1.29 fold enrichment (6-mer frequency, TF over GST control)
- binding signal (ETS2): 1.37 fold enrichment (6-mer frequency, TF over GST control)
- binding signal (SPDEF): 1.42 fold enrichment (6-mer frequency, TF over GST control)
- binding signal (ETV7): 1.07 fold enrichment (6-mer frequency, TF over GST control)
- binding signal (ELF5): 1.41 fold enrichment (6-mer frequency, TF over GST control)
- binding signal (ETV3): 1.34 fold enrichment (6-mer frequency, TF over GST control)
- binding signal (ETV6): 1.46 fold enrichment (6-mer frequency, TF over GST control)
